aSyn rescue: inhibitors of alpha-synuclein toxicity in yeast; 0.14% of 370,000 active; Potency, µM (doses to about 46.1 µM), for inactives: top-dose growth rescue (activation), hits mostly activators; Yeast expressing alpha-synuclein, growth rescue, BacTiter-Glo, 24 h; also: potency is read from the fitted curve at half-maximal effect; % of control where 0% means no effect; nearly all actives have a fitted effect of over 65% in size
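Rescue of yeast growth: cells expressing toxic alpha-synuclein, induced in galactose at OD600 0.02, incubated with compound 24 h at 30 C. ATP luminescence quantified growth; inhibitors of toxicity appear as activators.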
IDH1 R132H inh: human IDH1 R132H inhibition; AID 602179; 0.093% of 390,000 active; Potency, µM (series often up to 76.6 µM), for inactives: top-dose activity change, negative = inhibition, usual class: inhibitors; IDH1-R132H enzyme, NADPH consumption, diaphorase/resazurin fluorescence; O75874; also: potency is read from the fitted curve at half-maximal effect; % is scaled to controls: 0 for no effect and ±100 for the full control effect; nearly all actives have a fitted effect of over 65% in size
Target sequence (O75874 whole entry R132H, stated change not applied): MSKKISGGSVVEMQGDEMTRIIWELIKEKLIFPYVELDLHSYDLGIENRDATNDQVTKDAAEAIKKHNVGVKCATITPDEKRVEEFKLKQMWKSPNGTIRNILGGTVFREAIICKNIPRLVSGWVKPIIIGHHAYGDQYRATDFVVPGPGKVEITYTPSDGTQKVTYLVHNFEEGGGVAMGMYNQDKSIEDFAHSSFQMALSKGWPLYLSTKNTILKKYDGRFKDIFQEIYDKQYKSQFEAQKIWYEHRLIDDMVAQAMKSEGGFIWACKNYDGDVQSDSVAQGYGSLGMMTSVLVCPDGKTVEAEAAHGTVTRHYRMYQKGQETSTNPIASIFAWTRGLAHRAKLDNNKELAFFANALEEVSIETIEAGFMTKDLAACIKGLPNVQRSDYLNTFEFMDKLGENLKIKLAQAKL
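IDH1-R132H (0.5 ug/mL dispensed) in pH 7.5 Tris buffer was preincubated 30 min with compound, then given a substrate mix of 0.016 mM NADPH and 2 mM alpha-KG for 80 min at room temperature; remaining NADPH was read by diaphorase/resazurin fluorescence.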
TDP43 rescue: inhibitors of TDP-43 toxicity in yeast. AID 652104. Potency, µM (titrated, usually from 46.1 µM), for inactives: at the top dose growth rescue (activation), most hits filed as activators. 1.8% of 410,000 active. TDP-43 expressing yeast growth rescue, BacTiter-Glo, 24 h; also: potency is read from the fitted curve at half-maximal effect; % of control where 0% means no effect; nearly all actives have a fitted effect of over 50% in size
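Galactose-induced TDP-43 yeast, OD600=0.02, compound pinned; 24 hr, 30 deg C; BacTiter-Glo luminescence for growth. Inhibitors of TDP-43 toxicity read as activators.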
LDHA inh: blocks human lactate dehydrogenase A; P00338; purified LDHA, NADH/diaphorase-resazurin fluorescence; hits give low values; activity change, % (values are at about 110 or 230 µM); 0.15% of 480,000 active; in the data active = activity change below about -30%; inconclusive = mostly about -25% to -30%;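 also: plate controls were DMSO wells for no effect and wells without enzyme for full effect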
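Resorufin fluorescence (ex540/em590), read at 0 and 20 min after diaphorase/resazurin addition, reports the NADH left after a 5 min room-temperature reaction of 2 nM human LDH5 with 0.06 mM NADH and 0.2 mM pyruvate.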
Abeta yeast res: compounds reversing amyloid beta toxicity in yeast. 0.063% of 410,000 active. Potency, µM (doses to about 46.1 µM), actives largely listed as activators. yeast expressing A-beta42, growth rescue, OD600, 48 h; response scale: 0% DMSO, 100% iron-clioquinol control; also: potency is read from the fitted curve at half-maximal effect; nearly all actives have a fitted effect of over 55% in size
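Growth rescue measured by 600 nm absorbance after 48 h yeast culture at 30 C with compound. Values normalized between DMSO and an equimolar ferric chloride plus clioquinol control.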
FUS suppressor: suppressors of FUS proteinopathy in yeast | Potency, µM (series often up to 76.6 µM), most hits filed as activators | 0.24% of 390,000 active | S. cerevisiae FUS-expressing, growth rescue, OD600, 24 h;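 also: potency is read from the fitted curve at half-maximal effect; plate controls were DMSO vehicle for no effect and reference control for full effect; nearly all actives have a fitted effect of over 55% in size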
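Galactose (2%) drives FUS expression in yeast precultured in raffinose; seeding density OD 0.005. Test compounds incubated 24hr at 30C and 99% humidity before absorbance at 600 nm was measured.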
Active calls of the source: *; i = inactive; ? = inconclusive; . = not tested or not shown. An excerpt weighted towards active compounds, which were near 2% of everything screened. Unless noted, calls follow the shape of the dose curve; as a rule, active = well fitted curve in the direction sought with a large enough effect; inconclusive = small, poorly fitted or top-dose-only effect, or another doubt; inactive = no such curve, though single readings can be large; an effect the other way counts as inactive or inconclusive.

SMILES	aSyn rescue	IDH1 R132H inh	TDP43 rescue	LDHA inh	Abeta yeast res	FUS suppressor
Clc1ccc(COn2c(-c3ccc(Cl)cc3)nc3ccccc32)cc1	2%	3%	21%	-2	i	i
Cc1ccc(C)c(CN2C(=O)NC3(CCCCCC3)C2=O)c1	0%	-1%	22µM*	-2	?	i
Cc1ccc(OCCn2cnc3cc([N+](=O)[O-])ccc3c2=O)cc1	7%	2%	10µM*	-2	i	i
O=C(O)C(c1c[nH]c2cc(Br)ccc12)N1CCN(Cc2ccc(Cl)cc2Cl)CC1 (configuration not stated)	.	.	.	-5	.	.
O=C(Nc1cccc(OC(F)(F)F)c1)c1cccc2c(-c3cccnc3)coc12	-16%	.	32µM*	0	i	?
CCN(C(=O)C(NS(=O)(=O)c1ccc(Br)s1)c1ccccc1)c1ccc(C)c(C)c1 (configuration not stated)	.	28%	7%	10	i	i
O=C(O)C1=CC(/C=C/c2ccccc2)n2ncc(C(=O)Nc3ccccc3Cl)c2N1 (configuration not stated)	.	.	.	2	.	.
CCOc1ccc(C2NC(=O)c3n[nH]c(C)c32)cc1 (configuration not stated)	0%	-4%	3%	-10	i	i
O=C(COc1ccccc1)Nc1nnc(-c2ccccc2Cl)o1	8%	1%	0%	-5	i	i
CN(C(=O)COC(=O)c1ccccc1Nc1ccccc1)c1c(N)n(Cc2ccccc2)c(=O)[nH]c1=O	-5%	2%	-22%	1	i	35µM*
Cc1ccc(-n2nnnc2Sc2nnnn2-c2ccccc2)cc1	.	.	.	-1	.	.
Cc1cc(C)c2c(n1)sc1c(N3CCCCC3)ncnc12	-9%	16%	4%	-5	i	i
O=C1CC(Sc2nnc(-c3ccccc3O)o2)C(=O)N1c1ccccc1 (configuration not stated)	?	-3%	?	7	i	?
COc1ccc(-c2nc(CNC(=O)Nc3ccc(C)cc3)c(C)o2)cc1	.	.	.	-7	.	.
O=S(=O)(NCCc1csc(-c2cccc(F)c2)n1)c1cc(F)ccc1F	.	14%	2.5µM*	-7	?	i
COC(=O)N1C(=O)[C@@](c2ccccc2)(C2CCCC2)N1C(=O)OC	0%	0%	?	-4	i	i
O=C(Nc1nc2ccc(Cl)cc2s1)C1CC1	-11%	3%	26%	-11	i	i
O=C(Cn1nc2ccc(SCc3ccc(Cl)cc3)nn2c1=O)NCc1ccc(F)cc1	.	.	.	-13	.	.
Cc1cccc2sc(NC(=O)CN(C)S(=O)(=O)c3ccc(Br)s3)nc12	5%	5%	?	-2	i	i
CNc1oc(-c2ccc(Cl)cc2)nc1P(=O)(c1ccccc1)c1ccccc1	21%	-7%	18µM*	9	i	?
Cc1ccc(S(=O)(=O)Nc2ccccc2CNc2ccc(Br)cn2)cc1	0%	0%	20µM*	-3	i	.
C[C@H](NC(=O)/C=C/[C@H]1O[C@@H](n2ccc(=O)[nH]c2=O)[C@H](O)[C@@H]1O)C(=O)O	-2%	.	21%	-5	i	i
O=C(/C=C/c1ccc(F)cc1)N(C1CCCCC1)C1CCCCC1	.	.	.	4	.	.
COc1ccc(-c2noc(CSc3nnc(-c4ccco4)n3C)n2)c(OC)c1	.	.	.	12	.	.
COc1ccc(S(=O)(=O)N2CCOC23CCN(C(=O)c2c(F)cccc2Cl)CC3)cc1	3%	-19%	18µM*	-12	?	i
Cc1cccc(Oc2ccc(NC(=O)c3ccc4c(c3)NC(=O)CS4)cc2)c1	.	.	.	-4	.	.
COc1ccc2c(c1OC)C(=O)N1N=C(c3ccc(Br)cc3)CC21 (configuration not stated)	0%	7%	20µM*	-3	i	i
COC(=O)c1ccc(CNC(=O)C2Cc3ccc(C)cc3S2)cc1 (configuration not stated)	.	.	.	5	.	.
COc1ccc(F)cc1-c1cc(C(=O)NCc2cccc(Cl)c2)[nH]n1	24%	.	14µM*	-5	i	i
COc1ccc(-c2c(NC(=O)c3ccco3)oc3c(C)cccc3c2=O)cc1	0%	-7%	14µM*	-1	i	i

Bioassay records: PubChem, National Center for Advancing Translational Sciences (NCATS)
